# Screen size: about 5,500 compounds; about 2,000 (36%) were called active. About 18% were inconclusive and are not listed. Some of the results follow. Unmarked numbers belong to inactive results. Rule as the data show it: active = normalized growth mostly below about 0.91 (no sharp cut-off); inconclusive = no clear call, values can overlap the other calls; inactive = mostly above about 0.92.
# Test: chemical genetic growth profiling, strain panel (AID 1159580);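 also: tested at 20 µM; growth read once vehicle control cultures reached saturation at 30 °C; 1 = growth at the plate median or of vehicle wells; lower values mean less growth of the strain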
# Settings: S. cerevisiae deletion strains, growth OD
smiles,measurement,setting,value
Nc1ncnc2c1nc(Sc1ccc(Cl)cc1)n2C1OC2COP(=O)(O)O[C@@H]2[C@@H]1O (stereo partly specified),normalized growth,"locus YAL040C, strain CLN3, active compounds read low",0.98
same,normalized growth,"locus YDR150W, strain NUM1, active compounds read low",0.999
same,normalized growth,"locus YDR363W, strain ESC2, active compounds read low",1.01
same,normalized growth,"locus YER002W, strain NOP16, active compounds read low",0.984
same,normalized growth,"locus YNL175C, strain NOP13, active compounds read low",1.01
same,normalized growth,"locus YNL197C, strain WHI3, active compounds read low",1.02
same,normalized growth,"locus YNL224C, strain SQS1, active compounds read low",0.995
same,normalized growth,"locus YNL322C, strain KRE1, active compounds read low",0.996
same,normalized growth,"locus YOR083W, strain WHI5 (second series), active compounds read low",1.02
same,normalized growth,"locus YPL241C, strain CIN2, active compounds read low",1
O=C(NCCc1ccncc1)c1ccc(Cl)c(Cl)c1,normalized growth,"locus YAR019C, strain CDC15, active compounds read low",0.985
same,normalized growth,"locus YBL105C, strain PKC1, active compounds read low",0.987
same,normalized growth,"locus YBR135W, strain CKS1, active compounds read low",0.988
same,normalized growth,"locus YBR136W, strain MEC1, active compounds read low",0.987
same,normalized growth,"locus YBR160W, strain CDC28, active compounds read low",0.991
same,normalized growth,"locus YDL017W, strain CDC7, active compounds read low",0.991
same,normalized growth,"locus YDL028C, strain MPS1, active compounds read low",0.985
same,normalized growth,"locus YDL101C, strain DUN1, active compounds read low",0.98
same,normalized growth,"locus YDL108W, strain KIN28, active compounds read low",0.981
same,normalized growth,"locus YDL132W, strain cdc53, active compounds read low",0.998
same,normalized growth,"locus YDL214C, strain PRR2, active compounds read low",0.945
same,normalized growth,"locus YDR052C, strain DBF4, active compounds read low",0.988
same,normalized growth,"locus YDR054C, strain cdc34, active compounds read low",0.984
same,normalized growth,"locus YDR226W, strain ADK1, active compounds read low",0.985
same,normalized growth,"locus YDR477W, strain SNF1, active compounds read low",1.01
same,normalized growth,"locus YER123W, strain YCK3, active compounds read low",0.877
same,normalized growth,"locus YER133W, strain GLC7, active compounds read low",0.969
same,normalized growth,"locus YFL009W, strain cdc4, active compounds read low",0.982
same,normalized growth,"locus YFL029C, strain CAK1, active compounds read low",0.98
same,normalized growth,"locus YFR003C, strain YPI1, active compounds read low",0.984
same,normalized growth,"locus YFR019W, strain FAB1, active compounds read low",0.927
same,normalized growth,"locus YFR028C, strain CDC14, active compounds read low",0.994
same,normalized growth,"locus YGR040W, strain KSS1, active compounds read low",0.992
same,normalized growth,"locus YGR052W, strain FMP48, active compounds read low",0.985
same,normalized growth,"locus YGR092W, strain DBF2, active compounds read low",1
same,normalized growth,"locus YHR030C, strain SLT2, active compounds read low",0.911
same,normalized growth,"locus YHR079C, strain IRE1, active compounds read low",0.938
same,normalized growth,"locus YHR082C, strain KSP1, active compounds read low",1.1
same,normalized growth,"locus YHR205W, strain SCH9, active compounds read low",0.99
same,normalized growth,"locus YIL147C, strain SLN1, active compounds read low",0.986
same,normalized growth,"locus YJL095W, strain BCK1, active compounds read low",0.925
same,normalized growth,"locus YJL128C, strain PBS2, active compounds read low",0.94
same,normalized growth,"locus YJL157C, strain FAR1, active compounds read low",0.96
same,normalized growth,"locus YJR016C, strain ILV3, active compounds read low",0.995
same,normalized growth,"locus YJR066W, strain TOR1 (second series), active compounds read low",1.03
same,normalized growth,"locus YJR066W, strain TOR1, active compounds read low",1.04
same,normalized growth,"locus YKL048C, strain ELM1, active compounds read low",0.992
same,normalized growth,"locus YKL067W, strain YNK1, active compounds read low",0.947
same,normalized growth,"locus YKL101W, strain HSL1, active compounds read low",0.941
same,normalized growth,"locus YKL193C, strain SDS22, active compounds read low",0.992
same,normalized growth,"locus YKL203C, strain TOR2, active compounds read low",1.01
same,normalized growth,"locus YLR113W, strain HOG1, active compounds read low",0.756 (active)
same,normalized growth,"locus YLR133W, strain CKI1, active compounds read low",0.977
same,normalized growth,"locus YLR403W, strain SFP1, active compounds read low",0.972
same,normalized growth,"locus YML070W, strain DAK1, active compounds read low",0.941
same,normalized growth,"locus YMR001C, strain CDC5, active compounds read low",0.989
same,normalized growth,"locus YMR205C, strain PFK2 (second series), active compounds read low",0.978
same,normalized growth,"locus YMR277W, strain FCP1, active compounds read low",0.989
same,normalized growth,"locus YNL006W, strain LST8, active compounds read low",0.976
same,normalized growth,"locus YNL020C, strain ARK1, active compounds read low",0.964
same,normalized growth,"locus YNL161W, strain CBK1, active compounds read low",0.991
same,normalized growth,"locus YNL183C, strain NPR1, active compounds read low",1.01
same,normalized growth,"locus YNL207W, strain RIO2, active compounds read low",0.991
same,normalized growth,"locus YNL222W, strain SSU72, active compounds read low",0.992
same,normalized growth,"locus YNL307C, strain MCK1 (second series), active compounds read low",0.961
same,normalized growth,"locus YOL078W, strain AVO1, active compounds read low",0.997
same,normalized growth,"locus YOL136C, strain PFK27, active compounds read low",0.945
same,normalized growth,"locus YOR061W, strain CKA2, active compounds read low",0.924
same,normalized growth,"locus YOR119C, strain RIO1, active compounds read low",1.03
same,normalized growth,"locus YOR231W, strain MKK1, active compounds read low",0.916
same,normalized growth,"locus YOR329C, strain SCD5, active compounds read low",0.991
same,normalized growth,"locus YPL031C, strain PHO85, active compounds read low",0.976
same,normalized growth,"locus YPL153C, strain RAD53, active compounds read low",0.993
same,normalized growth,"locus YPL204W, strain HRR25, active compounds read low",0.972
same,normalized growth,"locus YPL209C, strain IPL1, active compounds read low",0.987
same,normalized growth,"locus YPL256C, strain CLN2, active compounds read low",0.868
same,normalized growth,"locus YPR025C, strain CCL1, active compounds read low",0.992
same,normalized growth,"locus YPR106W, strain ISR1, active compounds read low",0.983
same,normalized growth,"locus YPR111W, strain DBF20, active compounds read low",0.961
same,normalized growth,"strain NNK1, active compounds read low",0.982
same,normalized growth,"strain TSCII, active compounds read low",0.983
